Here are results for 39 molecules from PubChem BioAssay (NCI).

About 79,000 compounds went through this panel and 15% of them were active in at least one assay; those are over-represented in the sample as a whole. Values without a mark were called inactive. Calls of active or inactive are those of the source. Cut-off read from the data, not from the text of the source: active = growth inhibition above about 70%; inactive = the rest.

The nature of the first assay: NCI Yeast Anticancer Drug Screen. Data for the wt2 strain (AID 169).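 Note: 0% = growth of vehicle-treated yeast cultures.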 The note with it: S. cerevisiae wt2 strain growth inhibition; at 11.0 µM; hits give high values. The method, boiled down:
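This strain belongs to a panel of yeast strains with defined genetic alterations in DNA damage repair or cell cycle control. Compounds are applied, and growth inhibition is measured against vehicle-treated cultures.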
Turning to `CSc1nnc(SC)nn1`, the growth inhibition is 3%.

Take `COc1cc(/C=C2\CCC/C(=C\c3ccc(O)c(OC)c3)C2=O)ccc1O`: the growth inhibition is 22%.

Consider `CN(C)CCNC(=O)c1cccc2cc([N+](=O)[O-])ccc12`, for which the growth inhibition is 5%.

For the molecule `CCC(C)(C)c1ccc(Oc2cccc(C(=O)O)c2)cc1`, the growth inhibition was 7%.

Take `CCCCCCSc1ncnc2[nH]ncc12`: the growth inhibition was -3%.

For the molecule `CC(=O)Nc1ccc(/C=C/[N+](=O)[O-])cc1`, the growth inhibition is -4%.

For `CCOC(=O)c1[nH]n(-c2ccccc2)c(=O)c1C=NC(=S)C(N)=S`, the growth inhibition was 7%.

For `CCCC(O)C1CC(C(C)C)CCC1C` (stereo unspecified), the growth inhibition was 0%.

Regarding `O=[n+]1c2ccccc2n([O-])c2cc(Br)ccc21`, the growth inhibition was 99% (active).

Consider `CN(C)CCNC(=O)c1cccc2c1Oc1c(cccc1[N+](=O)[O-])O2`, for which the growth inhibition was -40%.

Take `Nc1ncc(-c2ccc(Br)cc2)s1`: the growth inhibition was 8%.

For the molecule `Cc1cc2cc3cc(C)c(N)cc3nc2cc1N`, the growth inhibition is 2%.

`CC12C(=O)OC(=O)C(c3ccccc31)c1ccccc12`: the growth inhibition was 11%.

With `c1ccc2c(OCC3CO3)cccc2c1` (stereo unspecified), the growth inhibition was 0%.

Turning to `CCOC(=N)c1ccc(O)c(OC)c1`, the growth inhibition is -3%.

`Nc1cc(N)c(N=Nc2cccc3c(S(=O)(=O)O)cccc23)cc1N=Nc1cc([N+](=O)[O-])ccc1O`: the growth inhibition was -26%.

On to `COC(=O)Oc1cc(Cl)c(Cl)cc1Cl`, for which the growth inhibition is -2%.

Consider `O=C(O)C1CC(c2ccccc2)=NN1c1ccccc1` (stereo unspecified), for which the growth inhibition was -36%.

Consider `COc1cc([C@@H]2c3cc4c(cc3[C@@H](Nc3ccc(NC(=O)c5cc([N+](=O)[O-])cn5C)cc3)[C@H]3COC(=O)[C@H]23)OCO4)cc(OC)c1O`, for which the growth inhibition is -8%.

As for `O=C(O)c1ccccc1/C=N/N=C1c2ccccc2-c2ccccc21`, the growth inhibition is -1%.

`O=C1CC(=O)c2ccccc21`: the growth inhibition was 1%.

With `Nc1ncnc2c1ncn2C1OC(CO)CC1O` (stereo unspecified), the growth inhibition was 13%.

Staying with this assay, now noted: S. cerevisiae wt2 strain growth inhibition; at 33.0 µM; hits give high values.
In the case of `CS(=O)(=O)SCc1ccc([N+](=O)[O-])cc1`, the growth inhibition is 99% (active).

Consider `Cc1csc(=S)n1OC(=O)NC1CCCCC1`, for which the growth inhibition was 99% (active).

With `CCOc1ccc(NC(=O)C2=C(C)NC(C)=C(C(=O)Nc3ccc(OCC)cc3)C2c2cccc([N+](=O)[O-])c2)cc1`, the growth inhibition is 22%.

With `CC(C)(C)N=C(NO)c1ccccc1`, the growth inhibition was 20%.

Turning to `CCCCC/C(=C(\C#N)C(=O)OCC)c1ccccc1`, the growth inhibition was -3%.

In the case of `O=C(NCCCl)Sc1ccc(Cl)cc1`, the growth inhibition is 30%.

For `O=C1Nc2ccc(Br)cc2C1=Nc1ccc2c(c1)OCO2`, the growth inhibition is -34%.

On to `CCC(C)OC(=O)Nc1ccc(C)c(NC(=O)OC(C)CC)c1` (stereo unspecified), for which the growth inhibition was 6%.

As for `O=C(O)c1cc2ccc(Cl)cc2c(O)c1C1=CCCCC1`, the growth inhibition is 52%.

Regarding `CN(C)Cc1cc(N=Nc2ccc(Cl)cc2)ccc1OC(=O)c1ccccc1`, the growth inhibition was 21%.

As to `CN1CCN(C(=O)/C=C/C(=O)c2ccccc2)CC1`, the growth inhibition was 76% (active).

With `CCCC/C=C/C(C)(C(=O)OCC)C(=O)OCC`, the growth inhibition was -4%.

For the molecule `Cc1nc(-c2cc3cc([N+](=O)[O-])ccc3oc2=O)cs1`, the growth inhibition is 28%.

As for `Cc1nc2ccccc2nc1NNc1ccccc1`, the growth inhibition was 23%.

For the molecule `CN(C)[C@@H]1C(=O)C(C(N)=O)=C(O)[C@@]2(O)C(=O)C3=C(O)c4c(O)cccc4C[C@H]3C[C@@H]12`, the growth inhibition is 99% (active).

`COc1ccc(NC(=O)CC2SC(=Nc3ccccc3C)NC2=O)c([N+](=O)[O-])c1` (stereo unspecified): the growth inhibition was 11%.

`COc1cc(O)c2c(c1O)C(=O)c1cc(C)ncc1C2=O`: the growth inhibition was 91% (active).

With `CSc1nnc(SC)nn1`, the growth inhibition is 38%.

Regarding `COc1cc(/C=C2\CCC/C(=C\c3ccc(O)c(OC)c3)C2=O)ccc1O`, the growth inhibition was 27%.

On to `CN(C)CCNC(=O)c1cccc2cc([N+](=O)[O-])ccc12`, for which the growth inhibition was 60%.

For the molecule `CCC(C)(C)c1ccc(Oc2cccc(C(=O)O)c2)cc1`, the growth inhibition is 46%.

For `CCCCCCSc1ncnc2[nH]ncc12`, the growth inhibition was -3%.

In the case of `CC(=O)Nc1ccc(/C=C/[N+](=O)[O-])cc1`, the growth inhibition was 11%.

As to `CCOC(=O)c1[nH]n(-c2ccccc2)c(=O)c1C=NC(=S)C(N)=S`, the growth inhibition is 46%.

As to `CCCC(O)C1CC(C(C)C)CCC1C` (stereo unspecified), the growth inhibition is 4%.

For `O=[n+]1c2ccccc2n([O-])c2cc(Br)ccc21`, the growth inhibition is 100% (active).

With `CN(C)CCNC(=O)c1cccc2c1Oc1c(cccc1[N+](=O)[O-])O2`, the growth inhibition is -37%.

With `Nc1ncc(-c2ccc(Br)cc2)s1`, the growth inhibition is 93% (active).

Consider `Cc1cc2cc3cc(C)c(N)cc3nc2cc1N`, for which the growth inhibition is 56%.

As for `CC12C(=O)OC(=O)C(c3ccccc31)c1ccccc12`, the growth inhibition was 9%.

Turning to `c1ccc2c(OCC3CO3)cccc2c1` (stereo unspecified), the growth inhibition was 5%.

As for `CCOC(=N)c1ccc(O)c(OC)c1`, the growth inhibition is -1%.

Consider `Nc1cc(N)c(N=Nc2cccc3c(S(=O)(=O)O)cccc23)cc1N=Nc1cc([N+](=O)[O-])ccc1O`, for which the growth inhibition is 6%.

Take `COC(=O)Oc1cc(Cl)c(Cl)cc1Cl`: the growth inhibition was -2%.

Take `O=C(O)C1CC(c2ccccc2)=NN1c1ccccc1` (stereo unspecified): the growth inhibition was 0%.

For `COc1cc([C@@H]2c3cc4c(cc3[C@@H](Nc3ccc(NC(=O)c5cc([N+](=O)[O-])cn5C)cc3)[C@H]3COC(=O)[C@H]23)OCO4)cc(OC)c1O`, the growth inhibition was 6%.

Regarding `O=C(O)c1ccccc1/C=N/N=C1c2ccccc2-c2ccccc21`, the growth inhibition was 0%.

In the case of `O=C1CC(=O)c2ccccc21`, the growth inhibition is 5%.

For the molecule `Nc1ncnc2c1ncn2C1OC(CO)CC1O` (stereo unspecified), the growth inhibition is 66%.
